In ChEMBL document CHEMBL3988442, “University of Dundee, Small-Polar-MMV Screening Library” (2021):
For some of these results: Entries with a potency or affinity are not part of this list.

Tests used:
Design in all cases: scale not given: direction of the effect not stated beside the values
[1] = target: Protein translocase subunit SecA (Escherichia coli (strain K12)) (UniProt P10408); experiment: Assay to Identify E. coli SecA ATPase Inhibitors; format: functional; conditions: 30 µM
[2] = target: T1, Ubiquitin-activating enzyme e1, putative (Leishmania donovani (strain BPK282A1)) (UniProt E9BSI1); experiment: Leishmania donovani Ubiquitin Activating Enzyme (LdE1); format: functional; conditions: 30 µM
T1 sequence (whole entry): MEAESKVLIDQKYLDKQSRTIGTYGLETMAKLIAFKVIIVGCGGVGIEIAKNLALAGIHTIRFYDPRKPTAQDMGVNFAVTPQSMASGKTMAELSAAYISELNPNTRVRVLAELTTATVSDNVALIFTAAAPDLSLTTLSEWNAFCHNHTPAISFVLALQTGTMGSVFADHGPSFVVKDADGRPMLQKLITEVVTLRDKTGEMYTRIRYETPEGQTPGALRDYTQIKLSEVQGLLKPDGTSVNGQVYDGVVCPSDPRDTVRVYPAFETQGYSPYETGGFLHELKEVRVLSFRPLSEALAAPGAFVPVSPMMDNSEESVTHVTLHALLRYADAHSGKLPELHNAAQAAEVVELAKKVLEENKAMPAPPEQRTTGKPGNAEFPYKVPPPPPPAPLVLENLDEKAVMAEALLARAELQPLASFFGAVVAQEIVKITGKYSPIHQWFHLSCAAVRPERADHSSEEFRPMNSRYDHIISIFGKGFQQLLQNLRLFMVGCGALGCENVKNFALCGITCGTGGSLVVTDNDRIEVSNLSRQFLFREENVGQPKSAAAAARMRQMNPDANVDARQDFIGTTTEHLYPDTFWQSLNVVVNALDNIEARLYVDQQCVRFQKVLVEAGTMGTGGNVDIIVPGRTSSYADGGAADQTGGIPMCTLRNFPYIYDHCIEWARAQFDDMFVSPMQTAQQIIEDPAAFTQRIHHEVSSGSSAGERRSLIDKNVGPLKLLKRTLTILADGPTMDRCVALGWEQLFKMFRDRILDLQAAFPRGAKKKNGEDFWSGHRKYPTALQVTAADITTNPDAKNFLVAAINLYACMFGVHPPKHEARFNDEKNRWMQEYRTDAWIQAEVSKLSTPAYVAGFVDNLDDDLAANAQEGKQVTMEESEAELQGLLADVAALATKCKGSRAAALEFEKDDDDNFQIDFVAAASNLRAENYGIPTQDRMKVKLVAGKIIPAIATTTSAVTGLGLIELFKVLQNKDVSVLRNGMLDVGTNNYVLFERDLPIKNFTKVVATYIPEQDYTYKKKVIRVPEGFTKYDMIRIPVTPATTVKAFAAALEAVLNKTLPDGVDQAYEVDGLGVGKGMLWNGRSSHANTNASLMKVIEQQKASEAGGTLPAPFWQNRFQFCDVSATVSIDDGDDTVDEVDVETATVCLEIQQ

[3] = target: AMP-activated protein kinase, AMPK (Homo sapiens) (UniProt P54646+O43741+P54619+Q9UGJ0+Q9Y478+Q13131+Q9UGI9); experiment: AMP-dependent Kinase enzyme assay. An in vitro enzyme assay that detects ADP turnover that is directly proportional to AMPK activity. This uses naive AMPK that is activated during the assay with MK-8722; format: functional; conditions: 30 µM
[4] = target: Sialic acid-binding Ig-like lectin 9 (Homo sapiens) (UniProt Q9Y336); experiment: Hs-Siglec9 ALPHAscreen SOP 20170721; conditions: 10 µM
Trypanosoma cruzi = experiment: Trypanosoma cruzi phosphomannomutase and mannose-1-phosphate guanylyltransferase assay; format: functional; conditions: 10 µM
[5] = target: T2, Arginase-2, mitochondrial (Homo sapiens) (UniProt P78540); experiment: in vitro enzyme assay to detect the production of urea directly proportional to the activity of Arginase II; format: functional; conditions: 33.3 µM; further: in the data most compounds retested in dose-response had high values
T2 sequence (whole entry): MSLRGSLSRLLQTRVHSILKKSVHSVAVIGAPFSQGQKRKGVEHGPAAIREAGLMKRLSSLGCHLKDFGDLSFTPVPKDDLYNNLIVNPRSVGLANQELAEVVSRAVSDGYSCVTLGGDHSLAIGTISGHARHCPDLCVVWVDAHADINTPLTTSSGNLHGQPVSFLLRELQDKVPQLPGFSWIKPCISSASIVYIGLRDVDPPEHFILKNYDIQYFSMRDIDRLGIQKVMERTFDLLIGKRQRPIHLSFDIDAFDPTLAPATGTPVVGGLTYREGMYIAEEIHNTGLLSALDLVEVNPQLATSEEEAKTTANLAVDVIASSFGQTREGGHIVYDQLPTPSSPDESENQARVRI

[6] = target: T3, Proteasome subunit beta (Trypanosoma cruzi) (UniProt O96673); experiment: Trypanosoma cruzi proteasome chymotrypsin-like activity (TcProtChymo) assay.; further: in the data most compounds retested in dose-response had high values; format: functional; conditions: 9.37 µM
T3 sequence (whole entry): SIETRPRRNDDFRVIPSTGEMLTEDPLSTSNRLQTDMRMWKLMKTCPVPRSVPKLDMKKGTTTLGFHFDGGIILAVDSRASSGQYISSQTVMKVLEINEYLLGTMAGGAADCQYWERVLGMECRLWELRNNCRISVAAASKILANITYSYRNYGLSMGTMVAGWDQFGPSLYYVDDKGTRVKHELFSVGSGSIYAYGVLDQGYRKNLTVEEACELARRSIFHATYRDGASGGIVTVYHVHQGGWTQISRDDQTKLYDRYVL

Homo sapiens = species: Homo sapiens; experiment: To identify inhibition of the IFN signalling (Jak-Stat) pathway via expression of an eGFP reporter gene under the control of an IFN-stimulated response element (ISRE) containing MxA promoter.; format: functional; conditions: 30 µM
[7] = target: T4, Tyrosyl-tRNA synthetase, putative (Trypanosoma cruzi (strain CL Brener)) (UniProt Q4DSP6); experiment: Trypanosoma cruzi tyrosyl tRNA synthetase (TcYRS) _High Tyrosine SOP; format: functional; conditions: 30 µM; further: in the data most compounds retested in dose-response had high values
T4 sequence (whole entry): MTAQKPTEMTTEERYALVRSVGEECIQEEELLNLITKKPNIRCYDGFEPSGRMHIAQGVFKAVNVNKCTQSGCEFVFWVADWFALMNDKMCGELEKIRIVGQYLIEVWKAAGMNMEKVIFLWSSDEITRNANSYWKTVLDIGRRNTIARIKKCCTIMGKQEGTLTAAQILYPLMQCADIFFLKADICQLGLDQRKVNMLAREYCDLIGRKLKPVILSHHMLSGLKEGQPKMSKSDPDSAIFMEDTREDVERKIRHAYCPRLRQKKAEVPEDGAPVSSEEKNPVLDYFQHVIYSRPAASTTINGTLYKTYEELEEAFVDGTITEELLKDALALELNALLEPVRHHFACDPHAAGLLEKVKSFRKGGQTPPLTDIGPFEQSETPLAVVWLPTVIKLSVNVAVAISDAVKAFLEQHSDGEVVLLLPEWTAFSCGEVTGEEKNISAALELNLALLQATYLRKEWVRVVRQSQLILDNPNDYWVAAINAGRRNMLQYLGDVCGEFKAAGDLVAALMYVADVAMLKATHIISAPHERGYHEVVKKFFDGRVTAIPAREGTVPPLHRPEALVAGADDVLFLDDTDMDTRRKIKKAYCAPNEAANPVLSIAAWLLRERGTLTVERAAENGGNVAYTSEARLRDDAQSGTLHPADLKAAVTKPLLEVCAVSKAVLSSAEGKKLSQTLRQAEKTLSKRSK

[8] = target: T4, Tyrosyl-tRNA synthetase, putative (Trypanosoma cruzi (strain CL Brener)); experiment: Trypanosoma cruzi tyrosyl tRNA synthetase (TcYRS) SOP; format: functional; conditions: 30 µM
[9] = target: Chromo domain-containing protein 1 (Saccharomyces cerevisiae (strain ATCC 204508 / S288c) (Baker's yeast)) (UniProt P32657); experiment: ScCHD-1 Enzyme Inhibition Assay; format: functional; conditions: 30 µM; further: in the data most compounds retested in dose-response had high values
Sequence of Chromo domain-containing protein 1 (Saccharomyces cerevisiae (strain ATCC 204508 / S288c) (Baker's yeast)) (P32657 whole entry, the tested form may be a part): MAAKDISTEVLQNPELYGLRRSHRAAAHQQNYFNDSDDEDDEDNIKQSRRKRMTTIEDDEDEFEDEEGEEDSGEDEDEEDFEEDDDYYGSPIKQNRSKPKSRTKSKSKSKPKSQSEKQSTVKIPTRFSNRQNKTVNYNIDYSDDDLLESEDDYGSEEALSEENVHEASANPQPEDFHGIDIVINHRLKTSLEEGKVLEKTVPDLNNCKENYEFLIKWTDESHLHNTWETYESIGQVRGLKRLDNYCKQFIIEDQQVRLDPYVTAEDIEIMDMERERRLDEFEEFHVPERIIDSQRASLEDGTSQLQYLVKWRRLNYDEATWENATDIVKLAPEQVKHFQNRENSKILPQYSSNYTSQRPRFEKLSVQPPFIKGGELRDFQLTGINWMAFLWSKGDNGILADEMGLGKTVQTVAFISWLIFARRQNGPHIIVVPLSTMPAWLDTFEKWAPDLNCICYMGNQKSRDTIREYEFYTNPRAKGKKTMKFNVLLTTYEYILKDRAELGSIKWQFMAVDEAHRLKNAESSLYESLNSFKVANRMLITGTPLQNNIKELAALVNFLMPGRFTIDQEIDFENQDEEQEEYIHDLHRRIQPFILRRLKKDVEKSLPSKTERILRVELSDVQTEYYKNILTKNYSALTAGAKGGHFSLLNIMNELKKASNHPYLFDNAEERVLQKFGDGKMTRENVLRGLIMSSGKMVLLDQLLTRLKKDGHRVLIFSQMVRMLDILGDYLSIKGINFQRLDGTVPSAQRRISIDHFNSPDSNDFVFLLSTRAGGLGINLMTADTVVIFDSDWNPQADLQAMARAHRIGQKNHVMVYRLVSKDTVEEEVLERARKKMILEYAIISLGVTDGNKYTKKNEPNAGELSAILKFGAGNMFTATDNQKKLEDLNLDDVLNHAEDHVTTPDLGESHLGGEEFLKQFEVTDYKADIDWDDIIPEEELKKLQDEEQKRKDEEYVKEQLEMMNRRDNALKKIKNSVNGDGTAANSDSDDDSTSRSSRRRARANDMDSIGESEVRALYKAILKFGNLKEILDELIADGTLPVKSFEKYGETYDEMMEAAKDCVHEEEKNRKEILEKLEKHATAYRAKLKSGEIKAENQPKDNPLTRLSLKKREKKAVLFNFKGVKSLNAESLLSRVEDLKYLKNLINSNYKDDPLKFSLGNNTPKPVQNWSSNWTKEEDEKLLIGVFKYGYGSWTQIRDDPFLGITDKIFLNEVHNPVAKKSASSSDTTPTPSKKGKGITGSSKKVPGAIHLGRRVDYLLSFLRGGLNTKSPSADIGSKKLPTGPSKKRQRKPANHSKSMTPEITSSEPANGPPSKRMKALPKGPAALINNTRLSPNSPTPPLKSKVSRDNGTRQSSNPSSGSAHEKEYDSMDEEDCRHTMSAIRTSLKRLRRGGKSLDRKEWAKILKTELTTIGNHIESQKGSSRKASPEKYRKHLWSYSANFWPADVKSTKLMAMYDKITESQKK

Sequence of Protein translocase subunit SecA (Escherichia coli (strain K12)) (P10408 whole entry): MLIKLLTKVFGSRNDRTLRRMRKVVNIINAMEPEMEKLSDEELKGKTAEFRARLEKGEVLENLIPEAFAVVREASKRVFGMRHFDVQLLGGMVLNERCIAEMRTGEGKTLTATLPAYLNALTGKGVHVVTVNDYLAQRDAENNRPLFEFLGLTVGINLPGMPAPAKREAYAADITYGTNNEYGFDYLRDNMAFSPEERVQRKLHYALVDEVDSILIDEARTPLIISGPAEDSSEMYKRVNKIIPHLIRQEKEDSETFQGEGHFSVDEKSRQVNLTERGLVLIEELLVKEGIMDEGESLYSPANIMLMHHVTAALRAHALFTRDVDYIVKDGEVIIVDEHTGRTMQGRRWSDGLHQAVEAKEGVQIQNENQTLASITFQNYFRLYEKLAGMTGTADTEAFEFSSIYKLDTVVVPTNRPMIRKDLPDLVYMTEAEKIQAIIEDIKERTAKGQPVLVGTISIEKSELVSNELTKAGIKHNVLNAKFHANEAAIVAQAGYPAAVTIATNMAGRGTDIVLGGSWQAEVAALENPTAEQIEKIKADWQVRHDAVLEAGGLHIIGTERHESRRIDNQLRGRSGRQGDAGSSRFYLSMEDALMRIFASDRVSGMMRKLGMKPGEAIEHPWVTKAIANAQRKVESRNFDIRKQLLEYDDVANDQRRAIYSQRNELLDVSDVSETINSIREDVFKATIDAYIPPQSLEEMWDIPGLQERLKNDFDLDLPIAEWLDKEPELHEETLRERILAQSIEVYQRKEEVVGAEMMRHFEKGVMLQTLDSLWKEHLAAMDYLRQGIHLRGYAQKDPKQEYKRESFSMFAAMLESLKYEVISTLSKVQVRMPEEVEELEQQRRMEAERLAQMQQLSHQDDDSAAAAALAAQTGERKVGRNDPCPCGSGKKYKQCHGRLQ
Sequence of Sialic acid-binding Ig-like lectin 9 (Homo sapiens) (Q9Y336 whole entry): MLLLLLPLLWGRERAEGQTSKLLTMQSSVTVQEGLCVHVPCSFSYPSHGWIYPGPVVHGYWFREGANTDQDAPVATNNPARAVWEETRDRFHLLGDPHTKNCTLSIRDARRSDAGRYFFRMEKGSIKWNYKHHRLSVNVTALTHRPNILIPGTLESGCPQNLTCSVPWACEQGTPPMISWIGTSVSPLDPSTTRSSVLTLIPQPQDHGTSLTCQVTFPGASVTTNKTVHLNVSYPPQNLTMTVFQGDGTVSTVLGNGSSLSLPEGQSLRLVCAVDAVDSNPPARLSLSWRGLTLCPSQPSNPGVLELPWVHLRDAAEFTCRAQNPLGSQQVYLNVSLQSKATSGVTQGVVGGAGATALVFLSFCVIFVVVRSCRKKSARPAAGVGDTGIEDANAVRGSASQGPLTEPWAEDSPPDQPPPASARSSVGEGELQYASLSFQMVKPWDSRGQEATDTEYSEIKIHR

SMILES | Percent Effect [1] [%] | Percent Effect [2] [%] | Percent Effect [3] [%] | Percent Effect [4] [%] | Percent Effect (Trypanosoma cruzi) [%] | Percent Effect [5] [%] | Percent Effect [6] [%] | Percent Effect (Homo sapiens) [%] | Percent Effect [7] [%] | Percent Effect [8] [%] | Percent Effect [9] [%]
COc1ccc(COCC(O)CNC(=O)c2cnc(C)cn2)cc1 (stereo not given) | -3.92 | -8.86 | 0.227 | 0.611 | 0.308 | -1.94 | 10.1 | 7.75 | 4.17 | 10.1 | -25.8
CNC(=O)CS(=O)(=O)C1CCN(S(=O)(=O)c2c(F)cccc2F)CC1 | -2.05 | -2.74 | 6.92 | 0.634 | 5.68 | -1.82 | 3.9 | -17.8 | 1.07 | 0 | -1.05
CCOc1ncccc1NC(=O)NCC(O)c1ccccc1OC (stereo not given) | -2.5 | 22.8 | 4.8 | -4.05 | 4.06 | 4.94 | 9.75 | 23.4 | 3.45 | 21.5 | -7.12
COc1ccc(CNC(=O)NC(C)Cn2cccn2)cc1O (stereo not given) | -1.61 | 5.2 | -4.12 | 3.12 | 2.64 | -1.47 | 3.15 | 25.9 | 3.81 | 11.8 | -15.6
Cc1cccc(C)c1NC(=O)CCNC(=O)c1ccoc1 | -3.75 | 18.2 | 5.22 | -2.96 | 1.27 | 0.21 | 20.3 | 16 | 10.5 | 14.1 | -8.58
Cc1ccc(C)c(CNC(=O)NC(C)(C(=O)O)c2ccco2)c1 (stereo not given) | -5.53 | 21.1 | -0.592 | 12.2 | 8.12 | -5.75 | 5.33 | 5.04 | 5.42 | 16.1 | -4.02
CCN(C(=O)Nc1cccnc1OC)C1CC1 | -6.66 | 15.6 | -6.43 | 15.2 | 5.24 | -3.2 | 7.6 | 5.42 | 4.85 | 19.5 | -9.65
CCCNC(=O)Nc1cc2c(cc1SC)OCCO2 | -5.72 | 13.5 | -3.48 | 12.2 | 2.93 | 11.2 | 10.7 | -1.29 | 8.91 | 8.54 | -6.19
Cc1ccc(S(=O)(=O)N2C[C@@H]3C[C@@H](NC(=O)C(C)(C)C)[C@@H]3C2)cc1 | -5.99 | 14.9 | 5.25 | 4.69 | 2.77 | -3.48 | 12.3 | 2.6 | 3.23 | 9.09 | -22.4
COC(=O)c1cc(OCC2CCC2)cc(C(=O)N[C@H]2CC[C@H](O)CC2)c1 | -8.61 | 0 | -13.1 | 12.3 | -5.09 | -0.455 | 2.66 | 32.3 | 0 | 0 | 0.449
Cc1cc2n(n1)CC(CNC1CCN(c3ccc(F)cc3)CC1)CN2 (stereo not given) | -2.69 | 8.11 | -9.27 | 18.6 | 6.35 | 15.1 | -0.0858 | -21.8 | 1.07 | 18.5 | -6.89
CC(C)c1cc(NC(=O)c2ccc(C(=O)NC(C)(C)C)cc2)[nH]n1 | -6.52 | 23.4 | 112 | -4.38 | -3 | 0.712 | 0.169 | 53 | 6.8 | 24.4 | -4.07
COCCN1CCC(CNC(=O)c2cc(C)cc(C)c2)C1 (stereo not given) | -6.49 | 10.5 | -7.62 | 15.5 | 6.26 | -1.8 | 8.88 | -10.5 | 6.4 | 13.6 | -4.84
c1cncc(-c2nccc(CN3CCCC3)n2)c1 | -0.958 | 6.76 | 11.4 | -5.74 | 2.37 | -22 | 19.5 | -2.71 | 9.68 | 14.3 | -16.2
Cc1ccc(CN2CCc3ncnc(C4CC4)c3CC2)s1 | 1.05 | 5.33 | 5.76 | -4.5 | -5.41 | -54.3 | 6.15 | 43.3 | 8.33 | 12.5 | -7.16
CC(Oc1ccccc1C(F)(F)F)C(=O)NS(=O)(=O)C(C)C (stereo not given) | 7.54 | 0 | 5.54 | -3.2 | 4.88 | -2.92 | 14.1 | -2.84 | 6.93 | 11 | -6.88
Cn1ccnc1CN1CCN(Cc2cc(C#N)ccc2F)CC1 | -2.4 | 2.7 | 1.09 | -1.18 | -9.38 | 6.1 | 10.8 | 20 | 5.94 | 6.1 | 3.16
Cc1nc(CN(Cc2cccs2)C2CCS(=O)(=O)C2)oc1C (stereo not given) | -3.68 | 15.8 | -1.59 | 1.17 | -3.27 | 2.16 | 6.85 | -8.22 | 5.42 | 23.5 | 1.43
Cc1cc(C)n(-c2ccc(CNCc3ccc(OC(C)C)cc3)cn2)n1 | -0.648 | 13.2 | -0.778 | -0.618 | 6.01 | -3.06 | 15.5 | 20.5 | 13.2 | 19.5 | -10.2
CC(C)(CNC(=O)NCCOc1cccc(F)c1)C(N)=O | -3.85 | 7.89 | 1.82 | 8.76 | 0.94 | 2.3 | 0.167 | -5.69 | 6.37 | 17.1 | -6.58
